HT1080-NT tox: qHTS for induction of synthetic lethality in tumor cells producing 2HG: qHTS for the HT-1080-NT fibrosarcoma cell line; actives 1.6% (n = 360,000); HT-1080-NT fibrosarcoma viability, CellTiter-Glo ATP luminescence, 48 h; Potency, µM (doses to about 46.1 µM), without a hit: at the top dose activity, negative = less viability, hits mostly cytotoxic; AID 686970, 2013;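 also: NT is the 2HG producing partner of a matched IDH1 knockdown line; potency is read from the fitted curve at half-maximal effect; 0% = DMSO-treated cells and -100% = media-only wells without cells; nearly all actives have a fitted effect of over 55% in size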
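Read-out is CellTiter-Glo luminescence after 10 minutes at room temperature, following 48 hours' compound treatment of HT-1080-NT cells (750 cells/well, RPMI, 5% FBS, 37 degrees C).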
HT1080 IDH1KD tx: qHTS for induction of synthetic lethality in tumor cells producing 2HG: qHTS for the HT-1080-IDH1KD cell line | Potency, µM (series often up to 46.1 µM), inactives show at the top dose activity, negative = toxicity, hits mostly cytotoxic | HT-1080 IDH1 knockdown viability, ATP luminescence, 48 h | AID 686971, 2013 | actives 2% (n = 360,000);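 also: potency is read from the fitted curve at half-maximal effect; 0% = DMSO wells and -100% = cell-free medium wells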
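In this qHTS, HT-1080 cells depleted of IDH1 are exposed for 48 h at 37 °C to compound titrations. Toxicity is scored from CellTiter-Glo luminescence, with DMSO as full viability and medium alone as none.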
IL1B secr inh: qHTS for Inhibitors of Inflammasome Signaling: IL-1-beta AlphaLISA Primary Screen; THP-1 LPS/ATP IL-1B secretion, AlphaLISA, 16 h; stronger effect = lower value; activity change, % at 57.5 µM; actives 4.7% (n = 360,000); in the data active = activity change below about -50%; inconclusive = mostly about -30% to -49%
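THP-1 cells pretreated 1 hr with compounds (up to 57.5 uM final), then stimulated with LPS (250 ng/mL final) plus ATP (1.25 mM final); secreted IL-1B measured by AlphaLISA after 16 hr, decreased signal indicating inhibition.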
TDP1 cell noCPT: qHTS for Inhibitors of human tyrosyl-DNA phosphodiesterase 1 (TDP1): qHTS in cells in absence of CPT; actives 15% (n = 420,000); AID 686978, 2013; DT40 Tdp1-/- hTDP1 cells, no CPT, ATP luminescence, 48 h; Potency, µM (titrated, usually from 46.2 µM), inactives show at the highest dose activity change, negative = growth inhibition, most hits filed as inhibitors; also: potency is read from the fitted curve at half-maximal effect; nearly all actives have a fitted effect of over 55% in size
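Growth kinetics read by CellTiter-Glo luminescence after ≥48 hr at 37 °C. Cells: DT40 Tdp1-/- stably carrying human TDP1, 400 per well, compound exposure in the absence of CPT (DMSO vehicle).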
TDP1 cell CPT: qHTS for Inhibitors of human tyrosyl-DNA phosphodiesterase 1 (TDP1): qHTS in cells in presence of CPT; Potency, µM (titrated, usually from 46.2 µM), for inactives: at the top dose activity change, negative = growth inhibition, most hits filed as inhibitors; actives 12% (n = 420,000); chicken DT40 Tdp1-/-;hTDP1 cells + 20 nM CPT, ATP luminescence, 48 h; AID 686979, 2013; also: potency is read from the fitted curve at half-maximal effect; nearly all actives have a fitted effect of over 55% in size
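Chicken DT40 Tdp1-/- cells stably complemented with human TDP1 were seeded at 400 cells/well in medium containing 20 nM camptothecin, exposed to pin-transferred compounds, and grown at 37 °C for at least 48 hr. Viability was read as ATP luminescence.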
* = called active by the depositor; ? = inconclusive; / = no result given. The list is not random: actives were taken first. Their share in the collection is about 19%. Unless noted, calls follow the shape of the dose curve; as a rule, active = well fitted curve in the direction sought with a large enough effect; inconclusive = small, poorly fitted or top-dose-only effect, or another doubt; inactive = no such curve, though single readings can be large; an effect the other way counts as inactive or inconclusive. Unless noted, % is scaled to controls: 0 for no effect and ±100 for the full control effect.

SMILES | HT1080-NT tox | HT1080 IDH1KD tx | IL1B secr inh | TDP1 cell noCPT | TDP1 cell CPT
COc1ccccc1CNc1nc2cc(-c3ccccc3C)sc2c(=O)n1C | ? | ? | -22 | 23µM* | ?
CCCCn1c(SCC(=O)Nc2nnc(C(C)C)s2)nc2c1c(=O)n(C)c(=O)n2C | 9% | 9% | 28 | 18µM* | 18µM*
CCOC(=O)c1cnc2ccc(OC)cc2c1NCc1ccccc1 | 0% | -4% | 2 | ? | ?
CCOc1ccccc1NS(=O)(=O)c1cc(-c2cnc(C3CC3)o2)ccc1C | / | / | / | ? | -20%
Cc1ccc(CN2c3ccccc3S(=O)(=O)c3ccccc32)cc1 | / | / | / | ? | 26µM*
Cc1ccc(C)c(OCCC(=O)N(C)CC(=O)Nc2c(C)cccc2C)c1 | 0% | 0% | 0 | -13% | -19%
CCC(C)Nc1nc(C)nc2c1oc1ccccc12 (stereo unspecified) | -19% | -15% | 25 | 16µM* | 18µM*
COc1ccc(C2c3ccc4ccccc4c3Oc3ncn(CCN(C)C)c(=N)c32)cc1 (stereo unspecified) | ? | ? | -98* | 21µM* | ?
COC(=O)c1ccc(COc2ccc(C(C)(C)C)cc2)o1 | 5% | 5% | -9 | ? | ?
CCn1c(SCc2cccc(Br)c2)nnc1-c1nonc1NC(C)=O | / | / | / | 23µM* | 18µM*
O=C(NCc1cccs1)C1CCCN1C(=O)Nc1ccccc1Cl (stereo unspecified) | 6% | 16% | 1 | 23µM* | 6%
O=C1NC[C@H](Cc2ccccc2)N(CCc2cccc(F)c2)C1=O | 2% | 9% | 5 | -4% | -14%
Cc1ccc2[nH]c(=O)c(CN(Cc3ccccc3)C(=S)NCCCN(C)C)cc2c1 | 18µM* | 16µM* | -87* | ? | ?
CCCCN(C=O)c1c(CC)nc2ccc(C(=O)NCCOc3ccc(OC)cc3)cn12 | 9% | 6% | -7 | ? | ?
COc1ccccc1CNC(=O)CCC1N=C2c3ccccc3N=C(SCC(=O)NCCc3ccc(OC)c(OC)c3)N2C1=O (stereo unspecified) | / | / | / | ? | 18µM*
CCOC(=O)N1CCC2(CC1)C(C#N)=C(N)Oc1c2sc2nc(C)cc(C)c12 | ? | ? | -14 | 16µM* | ?
CCSc1nnc(NC(=O)c2ccc3ccccc3n2)s1 | -14% | -16% | 8 | ? | 18µM*
CC(C)C[C@H](NC(=O)c1nc[nH]c1C(=O)N[C@@H](CCCCNC(=O)OC(C)(C)C)C(=O)OC(C)(C)C)C(=O)OC(C)(C)C | ? | ? | -24 | 21µM* | 21µM*
O=C(C[C@H]1C[C@H](C(=O)N2CCOCC2)[C@@]2(CCC3CCCC3)c3[nH]c4cc(-c5ccco5)ccc4c3CCN2C1=O)NCCC1=CCCCC1 | -9% | -20% | ? | 21µM* | ?
C/C(=N\NC(=O)c1ccc(NS(=O)(=O)c2cccs2)cc1)c1ccc2c(c1)OCO2 | -6% | -7% | -7 | ? | ?
Cc1ccc([C@H]2C[C@H](O)[C@@H](n3cc(COC(=O)c4ccccc4)nn3)CN2C(=O)c2cccs2)cc1 | -1% | -1% | 19 | ? | ?
CNC(=S)N1CCC(Cc2ccccc2)CC1 | 14% | 5% | -5 | -3% | -1%
COC(=O)/C=C1/S/C(=N/N=C/c2ccco2)NC1=O | 1% | 18% | 18 | -4% | 3%
COCCn1c(SCC(=O)Nc2ccc(S(N)(=O)=O)cc2)nc2ccccc21 | -5% | -1% | -7 | -23% | 0%
Cc1cc(C)n(-c2nc(NCCCO)c3c4c(sc3n2)CCCC4)n1 | -6% | -4% | -18 | 4.1µM* | 5.8µM*
COc1ccc2c(c1)c1nnc(SC)nc1n2C | 23% | -1% | 18 | -19% | -12%
